PubChem BioAssay AID652096 (National Center for Advancing Translational Sciences (NCATS), 2013)
Activity calls are given as the source filed them.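 How the source made its calls: active means fold change of 2 or more in glucocerebrosidase protein level on Western blot; inactive means the rest.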

Each molecule was assayed against Lysosomal acid glucosylceramidase (Homo sapiens) (UniProt P04062) (assay: Extended Characterization of Activators of N370S glucocerebrosidase as a Potential Chaperone Treatment of Gaucher Disease: Western Blot). Details: Patient cells, GCase protein level, stronger effect = higher value.
Source text: Glucocerebrosidase (GCase) catalyzes the hydrolysis of beta-glucocerebroside to glucose and ceramide in lysosomes. Mutations in the glucocerebrosidase gene result in Gaucher disease, an autosomal recessive lysosomal storage disorder. Many of the mutations encountered in patients with Gaucher disease are missense alterations that may cause misfolding, decreased stability and/or mistrafficking of this lysosomal protein. […] These inhibitors include iminosugar analogs and other inhibitors that were discovered as part of previous work. However, the enhancement of enzyme activity by the chaperone action of an enzyme inhibitor must be balanced against the direct inhibition of the enzyme. […] In this extended characterization of our probe, we have further characterized the activity of our probe in relevant models. In this Western Blot assay, we examined the effects of compounds to increase GCase activity. NIH Chemical Genomics Center [NCGC] NIH Molecular Libraries Probe Production Centers Network [MLPCN] MLPCN Grant: MH086442 Assay Submitter (PI): Ellen Sidransky, NHGRI
The cells were plated and exposed to the compounds. Cells were harvested and the cell extracts were subjected to SDS-PAGE and Western blotting procedures to evaluate the extent of upregulation of GCase activity.

Lysosomal acid glucosylceramidase (Homo sapiens), sequence (P04062 40-536 N409S): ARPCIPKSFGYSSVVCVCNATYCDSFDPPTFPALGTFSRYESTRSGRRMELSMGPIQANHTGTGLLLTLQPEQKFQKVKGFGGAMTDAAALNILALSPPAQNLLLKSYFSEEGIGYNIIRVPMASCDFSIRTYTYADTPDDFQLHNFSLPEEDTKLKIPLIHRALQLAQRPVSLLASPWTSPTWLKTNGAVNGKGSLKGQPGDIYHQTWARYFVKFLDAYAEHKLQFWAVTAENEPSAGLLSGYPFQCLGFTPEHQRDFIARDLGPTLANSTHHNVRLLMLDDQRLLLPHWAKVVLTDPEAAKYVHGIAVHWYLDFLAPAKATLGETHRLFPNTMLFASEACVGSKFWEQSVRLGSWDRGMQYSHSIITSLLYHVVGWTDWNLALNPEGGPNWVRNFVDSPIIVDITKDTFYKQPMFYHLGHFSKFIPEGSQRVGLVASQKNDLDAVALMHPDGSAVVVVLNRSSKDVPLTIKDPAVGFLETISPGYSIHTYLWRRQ

Row | Structure (SMILES) | fold change
1 | C#Cc1ccc(NC(=O)c2cnn3c(C)cc(C)nc23)cc1 | 2 (active)
